Experimental data taken from PubChem BioAssay (Tox21).
Values joined by “and” are separate entries in the source; they are usually repeats but may differ in a detail not shown here. Equal entries are not always repeated. Records with an inconclusive call do not appear. Where a structure was tested more than once in an assay, its records may differ in their call. Active and inactive are the calls of the source. Unless noted, calls come from the whole dose curve; as a rule, active = well fitted curve in the direction sought with a large enough effect in the repeat runs; inconclusive = weak or mixed curves; inactive = no such curve, though single readings can be large; an effect the other way counts as inactive or inconclusive.

What was measured:
[1] = molecular target: Retinoic acid receptor RXR-alpha (Homo sapiens) (UniProt P19793); assay: qHTS assay to identify small molecule agonists of the RXR signaling pathway (AID 1159527; calls by dose curve; note: nearly all actives have a fitted effect of over 35% in size)
Chain of Retinoic acid receptor RXR-alpha (Homo sapiens) (P19793 whole entry, looked up): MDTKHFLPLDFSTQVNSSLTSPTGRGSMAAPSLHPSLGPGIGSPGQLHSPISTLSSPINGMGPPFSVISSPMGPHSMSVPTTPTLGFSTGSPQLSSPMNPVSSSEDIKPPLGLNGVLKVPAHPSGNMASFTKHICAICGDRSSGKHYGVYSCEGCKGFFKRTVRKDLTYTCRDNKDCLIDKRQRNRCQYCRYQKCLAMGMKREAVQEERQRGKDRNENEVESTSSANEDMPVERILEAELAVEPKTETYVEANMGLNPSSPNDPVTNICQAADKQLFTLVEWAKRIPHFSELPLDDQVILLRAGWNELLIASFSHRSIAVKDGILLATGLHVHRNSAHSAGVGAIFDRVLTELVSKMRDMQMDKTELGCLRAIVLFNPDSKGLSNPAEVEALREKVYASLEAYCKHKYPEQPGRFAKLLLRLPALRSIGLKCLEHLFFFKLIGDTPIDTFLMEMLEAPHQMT
How it was run: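 GeneBLAzer RXR-alpha-UAS-bla HEK 293T cells in 2% charcoal-stripped FBS medium were exposed to compounds for 16 hr at 37 C in agonist mode. Beta-lactamase reporter read as 460/530 nm FRET ratio after 2 hr substrate loading.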

[2] = qHTS assay to identify small molecule agonists of the RXR signaling pathway - cell viability counter screen (AID 1159529); note: series mostly up to about 77 µM; nearly all actives have a fitted effect of over 50% in size
How it was run: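 RXR-alpha-UAS-bla HEK 293T cells in medium with 2% charcoal-stripped FBS were pre-incubated 5 hr, then compound-treated 16 hr at 37 C. Viability was read by CellTiter-Glo luminescence in the same wells as the beta-lactamase assay, with tetraoctyl ammonium bromide as positive control.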

[3] = qHTS assay to identify small molecule antagonists of the retinoid acid receptor (RAR) signaling pathway - cell viability counter screen (AID 1159551); note: nearly all actives have a fitted effect of over 35% in size
How it was run: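 Cells (C3RL4) are plated, incubated overnight, dosed with compound in DMSO, then given retinol at 1 uM final. After 6 h at 37 C, CellTiter-Glo is added and luminescence read following 30 min at room temperature.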

[4] = qHTS assay to identify small molecule antagonists of the estrogen related receptor (ERR) signaling pathway from Tox21 library - cell viability counter screen (AID 1224834); note: nearly all actives have a fitted effect of over 30% in size; note: potency is the fitted concentration of half-maximal effect
How it was run: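 ERR cells, 2,000/well; 6 h settle at 37 C/5% CO2; pin-tool compound transfer in DMSO; 17.5 h at 37 C; CellTiter-Fluor, 30 min; fluorescence intensity.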

[5] = molecular target: Luciferin 4-monooxygenase (Photinus pyralis) (UniProt P08659); assay: qHTS assay to identify small molecule inhibitors of firefly luciferase (AID 1224835); note: nearly all actives have a fitted effect of over 25% in size; note: potency is the fitted concentration of half-maximal effect
Chain of Luciferin 4-monooxygenase (Photinus pyralis) (P08659 whole entry, looked up): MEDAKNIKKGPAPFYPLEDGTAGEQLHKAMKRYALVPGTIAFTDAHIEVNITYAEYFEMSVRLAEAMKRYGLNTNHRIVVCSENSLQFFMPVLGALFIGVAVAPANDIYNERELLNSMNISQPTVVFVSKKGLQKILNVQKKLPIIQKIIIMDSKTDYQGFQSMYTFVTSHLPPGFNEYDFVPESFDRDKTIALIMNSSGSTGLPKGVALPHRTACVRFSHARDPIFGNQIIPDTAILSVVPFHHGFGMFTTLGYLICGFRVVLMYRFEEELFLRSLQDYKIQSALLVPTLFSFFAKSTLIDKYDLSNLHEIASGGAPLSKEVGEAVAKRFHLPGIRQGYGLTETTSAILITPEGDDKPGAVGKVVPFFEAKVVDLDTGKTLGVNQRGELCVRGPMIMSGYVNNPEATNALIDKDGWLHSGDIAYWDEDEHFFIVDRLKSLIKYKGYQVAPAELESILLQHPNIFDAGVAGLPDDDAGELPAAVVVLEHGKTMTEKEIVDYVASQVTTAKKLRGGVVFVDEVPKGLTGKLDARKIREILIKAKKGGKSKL
How it was run: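 Biochemical qHTS: compounds run as interplate titrations against purified firefly enzyme, with D-luciferin and ATP each at its KM concentration. Light output recorded by CCD imaging.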

[6] = qHTS assay to identify small molecule agonists of the constitutive androstane receptor (CAR) signaling pathway - cell viability counter screen (AID 1224836); note: series mostly up to about 92 µM; nearly all actives have a fitted effect of over 45% in size
How it was run: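 HepG2 cells stably carrying hCAR and a CYP2B6-2.2kb reporter; 15-concentration compounds plus PK11195 (final 0.75 uM), 23 hr at 37 C/5% CO2. Viability read by CellTiter-Fluor fluorescence.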

[7] = qHTS assay to identify small molecule antagonists of the constitutive androstane receptor (CAR) signaling pathway - cell viability counter screen (AID 1224837); note: series mostly up to about 92 µM; nearly all actives have a fitted effect of over 45% in size
How it was run: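 Viability was measured with CellTiter-Fluor in a HepG2 line carrying stably transfected hCAR and a CYP2B6-2.2kb construct. Cells were exposed for 23 hr at 37 C to 15 compound concentrations with 50 nM CITCO as agonist.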

[8] = molecular target: Nuclear receptor subfamily 1 group I member 3 (Homo sapiens) (UniProt Q14994); assay: qHTS assay to identify small molecule antagonists of the constitutive androstane receptor (CAR) signaling pathway (AID 1224838);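 note: HepG2 cells stably expressing hCAR with CYP2B6 luciferase reporter stimulated by CITCO; nearly all actives have a fitted effect of over 40% in size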
Chain of Nuclear receptor subfamily 1 group I member 3 (Homo sapiens) (Q14994 whole entry, looked up): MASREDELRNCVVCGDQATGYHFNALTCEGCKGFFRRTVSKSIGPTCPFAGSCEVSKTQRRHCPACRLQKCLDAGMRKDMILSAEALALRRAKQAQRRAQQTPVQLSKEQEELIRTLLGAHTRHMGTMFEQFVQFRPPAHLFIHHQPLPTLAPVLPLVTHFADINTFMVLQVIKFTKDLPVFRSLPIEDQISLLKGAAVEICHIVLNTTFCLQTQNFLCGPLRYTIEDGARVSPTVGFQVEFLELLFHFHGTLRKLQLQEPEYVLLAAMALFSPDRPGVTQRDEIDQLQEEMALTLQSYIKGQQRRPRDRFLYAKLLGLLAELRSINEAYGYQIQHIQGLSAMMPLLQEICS
How it was run: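 Antagonist mode used CITCO at a final 50 nM to activate CAR in human hepatoma HepG2 cells carrying stable hCAR and a 2.2 kb CYP2B6 promoter-luciferase construct. Compounds were tested at 15 concentrations over 24 h, with luminescence as the end point.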

[9] = molecular target: Nuclear receptor subfamily 1 group I member 3 (Homo sapiens) (UniProt Q14994); assay: qHTS assay to identify small molecule agonists of the constitutive androstane receptor (CAR) signaling pathway (AID 1224839); note: nearly all actives have a fitted effect of over 15% in size; note: potency is the fitted concentration of half-maximal effect
How it was run: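 HepG2 cells stably co-transfected with hCAR and a CYP2B6-2.2kb luciferase reporter; compounds at 15 concentrations with 0.75 uM PK11195 present. After 24 hr at 37 C, luciferase read by ONE-Glo luminescence.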

[10] = qHTS assay to identify small molecule antagonists of the estrogen related receptor signaling pathway with the pleiotropic PPARgamma coactivator (PGC) from Tox21 10K library - cell viability counter screen (AID 1224840; active = well fitted cell-killing curve with a large enough effect in the repeat runs, not every such curve was filed as active; note: nearly all actives have a fitted effect of over 40% in size; note: potency is the fitted concentration of half-maximal effect)
How it was run: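 Multiplexed viability counter screen in the PGC/ERR cell line: cells treated with DMSO-dissolved compounds for 17.5 hours at 37 C, then viability measured as CellTiter-Fluor fluorescence.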

[11] = qHTS assay to identify small molecule antagonists of the estrogen related receptor signaling pathway with the pleiotropic PPARgamma coactivator (PGC) from Tox21 10K library (AID 1224841; call rule not given here; note: series mostly up to about 92 µM; actives are mostly falling curves and most rising ones were filed inactive; nearly all actives have a fitted effect of over 50% in size)
How it was run: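 Steps: plate 2,000 PGC/ERR cells per well; incubate 6 h at 37 C with 5% CO2; transfer compounds from DMSO stocks by pin tool; incubate 18 h at 37 C; add One-Glo; measure luminescence 30 min later.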

[12] = qHTS assay to identify small molecule antagonists of the retinoic acid receptor (RAR) signaling pathway (AID 1159552; note: nearly all actives have a fitted effect of over 50% in size; note: potency is the fitted concentration of half-maximal effect)
How it was run: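 Retinol signaling pathway inhibitors screened in C3RL4 RARE-luciferase reporter cells seeded overnight at 37 C, then compounds added with 1 uM (final) retinol as pathway substrate. After 6 hr at 37 C, luciferase luminescence read after 30 min at room temperature.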

[13] = qHTS assay to identify small molecule agonists of the retinoic acid receptor (RAR) signaling pathway (AID 1159553)
How it was run: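 Seed C3RL4 reporter cells at 1,000 per well and incubate overnight at 37 C. Add compounds in DMSO, incubate 6 hr. Add luciferase reagent, wait 30 min at room temperature, read luminescence.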

[14] = qHTS assay to identify small molecule agonists of the estrogen related receptor signaling pathway with the pleiotropic PPARgamma coactivator (PGC) from Tox21 10K library (AID 1224842); note: nearly all actives have a fitted effect of over 15% in size; note: potency is the fitted concentration of half-maximal effect
How it was run: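 PGC/ERR reporter cell line, 2,000 cells per well, incubated 6 h at 37 C before 23 nL compound in DMSO was added. After 18 h at 37 C, One-Glo luminescence read following 30 min at room temperature.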

[15] = qHTS assay to identify small molecule antagonists of the estrogen related receptor (ERR) signaling pathway - cell viability counter screen (AID 1224818); note: series mostly up to about 46 µM
How it was run: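 ERR cells, 2,000/well; 6 h settle at 37 C/5% CO2; compound pin transfer (DMSO); 17.5 h at 37 C; CellTiter-Fluor, 30 min, fluorescence read.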

[16] = qHTS assay to identify small molecule antagonists of the estrogen related receptor signaling pathway with the pleiotropic PPARgamma coactivator (PGC) cell viability counter screen (AID 1224822;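 note: series mostly up to about 46 µM; viability read after 17.5 h compound exposure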)
How it was run: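 Multiplexed viability counter screen run in PGC/ERR cells treated with compounds for 17.5 h at 37 C; live-cell protease signal measured by CellTiter-Fluor fluorescence.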

[17] = qHTS assay to identify small molecule antagonists of the estrogen related receptor (ERR) signaling pathway (AID 1224819;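 note: luminescence from an ERR-driven luciferase reporter measured with One-Glo reagent; series mostly up to about 46 µM; nearly all actives have a fitted effect of over 50% in size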)
How it was run: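 qHTS in ERR cells, 2,000/well, 1536 format. Cpd (DMSO) added after 6 h settle, 18 h 37 C. One-Glo luminescence, 30 min RT.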

[18] = qHTS assay to identify small molecule agonists of the estrogen related receptor (ERR) signaling pathway (AID 1224820); note: potency is the fitted concentration of half-maximal effect
How it was run: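 Luminescence readout (One-Glo, 30 min RT) from NTP-supplied ERR cell line exposed to compounds for 18 h at 37 C. Cells seeded 2,000 per well and pre-incubated 6 h before pin-tool compound transfer.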

[19] = qHTS assay to identify small molecule agonists of the estrogen related receptor signaling pathway with the pleiotropic PPARgamma coactivator (PGC) (AID 1224823); note: potency is the fitted concentration of half-maximal effect
How it was run: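 Luminescence readout (One-Glo, 30 min RT) from PGC/ERR cell line treated 18 h at 37 C with pin-tool-delivered DMSO compound solutions; cells plated 6 h before dosing. Quantitative HTS format.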

Measured: Potency

NC(N)=O
inactive: [1] | [2] | [3] | [4] | [5] | [6] | [7] | [8] | [9] | [10]

OC(Cn1cncn1)(Cn1cncn1)c1ccc(F)cc1F
inactive: [2] | [3] | [4] | [5] | [6] | [7] | [10] | [11]

NC(=O)NC1NC(=O)NC1=O (stereo not drawn)
inactive: [1] | [2] | [3] | [4] | [5] | [6] | [7] | [8] | [9] | [10]

O=C(O)c1cc(N=Nc2ccc(S(=O)(=O)Nc3ccccn3)cc2)ccc1O
30.7 µM (active) and inactive: [10]
71.3 µM (active) and inactive: [5]
inactive: [1] | [2] | [3] | [12] | [13]
active: [4] 27.4 µM and 27.3 µM and 23.7 µM

NNC(=O)c1ccncc1
not listed: [12] | [13] | [15] | [16] | [17] | [18] | [19]
inactive: all other assays above

Nc1ccn([C@H]2CC[C@@H](CO)O2)c(=O)n1
inactive: [1] | [2] | [3] | [15] | [16] | [4] | [5] | [6] | [7] | [10]

Oc1ccc(/C=C/c2cc(O)cc(O)c2)cc1
active: [12] 49 µM and 43.3 µM | [18] 3.62 µM | [19] 11.4 µM | [4] 21.9 µM and 21.7 µM and 26.6 µM | [9] 19.5 µM and 21.7 µM and 29.8 µM | [14] 5.5 µM and 4.86 µM and 10.6 µM
not listed: [5] | [13] | [15]
inactive: all other assays above

CCCN(CCC)S(=O)(=O)c1ccc(C(=O)O)cc1
not listed: [8] | [9] | [15] | [16] | [17] | [18] | [19]
inactive: all other assays above

Cc1ccccc1C(OCCN(C)C)c1ccccc1 (stereo not drawn)
not listed: [1] | [11]
inactive: all other assays above
